From PubChem
Many of the other results were omitted from the sample, so hits are more common in it than they were.
CBX7 AlphaScr: CBX7 chromodomain binding inhibitors, primary screen, biochemical, AlphaScreen | 1.1% of 66,000 active | Chromobox protein homolog 7 (Homo sapiens), O95931 | AlphaScreen His6-CBX7 / biotin-H3K27me3 peptide binding; active compounds read low | normalised signal (fraction of DMSO) (concentration not given with the values) | AID 1224903, 2016; in the data active means normalised signal below about 0.5
Target sequence (O95931 whole entry, looked up): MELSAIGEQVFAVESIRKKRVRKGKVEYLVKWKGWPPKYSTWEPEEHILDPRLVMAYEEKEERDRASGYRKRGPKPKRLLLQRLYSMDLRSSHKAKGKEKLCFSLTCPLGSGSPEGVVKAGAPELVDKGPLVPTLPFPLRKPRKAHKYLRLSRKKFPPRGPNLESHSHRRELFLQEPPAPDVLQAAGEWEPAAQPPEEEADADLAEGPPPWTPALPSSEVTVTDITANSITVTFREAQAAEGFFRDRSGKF
Each line names hits and unclear results; the compound was inactive in the other large screens.

CCC1CCCCN1S(=O)(=O)c1ccc(C(=O)Nc2nnc(-c3ccc(OC)cc3)o2)cc1 (stereo unspecified)	none
COc1cc(C)c(S(=O)(=O)NCCc2c(C)[nH]c3ccc(F)cc23)cc1C	none
COc1ccc(-c2noc(CCC(=O)N(C)c3ccc(Br)cc3)n2)cc1	none
COc1ccc(Nc2nc(-c3cccs3)cs2)cc1	none
CCOC(=O)c1cnc2ccc(OCC)cc2c1N1CCCCCC1	none
CCn1cnc2cc(NCc3ccc(Cl)cc3)ccc21	none
O=C(c1ccccc1)c1ccc(-c2[nH]c(-c3cccc(Cl)c3)nc2-c2ccccc2)cc1	none
Cc1ccccc1CN1C(=O)C(O)(CC(=O)c2ccccc2)c2ccccc21 (stereo unspecified)	none
O=C(NCc1ccccc1Cl)c1ccc2c(c1)N(Cc1ccccc1)C(=O)CS2	none
Cn1c(-c2ccc(F)cc2)[n+](C)c2ccccc21	none
COC(=O)c1c[nH]n2c(NC3CCC(C)CC3)c(-c3cccc(F)c3)nc12 (stereo unspecified)	CBX7 AlphaScr 0.331
COc1ccc2[nH]c(C)c(CCNCC(C)Cc3ccc4c(c3)OCO4)c2c1 (stereo unspecified)	CBX7 AlphaScr 0.34
CCC1CCCCN1S(=O)(=O)c1ccc(C(=O)Nc2nnc(-c3cccc(OC)c3)o2)cc1 (stereo unspecified)	none
Cc1ccc(OCC(=O)N(Cc2ccc(Cl)cc2)C2CCS(=O)(=O)C2)cc1C (stereo unspecified)	none
CC1CCN(Cc2cc(Cl)c(O)c3ncccc23)CC1	CBX7 AlphaScr 0.0029
CC1CCN(Cc2nc(-c3ccccc3)no2)CC1	none
CC(C)n1cnc2cc(NCc3ccncc3)ccc21	none
CC(=O)Nc1ccc(Nc2nc(-c3sc(NC(=O)c4ccccc4)nc3C)cs2)cc1	none
CCOC(=O)c1cnc2ccc(OC)cc2c1Nc1ccc(C)c(C)c1	none
O=C(O)c1ccccc1OCC(O)Cn1cnc2ccccc21 (stereo unspecified)	none
CCOC(=O)c1cnc2c(C)cc(Cl)cc2c1Nc1ccc(N(C)C)cc1	none
Cc1cc(OCC(O)CN2CCC(C)CC2)ccc1Cl (stereo unspecified)	none
Cc1ccc(OCc2nc(C#N)c(N3CCN(Cc4ccccc4)CC3)o2)cc1	CBX7 AlphaScr 0.459
CCOc1ccc(S(=O)(=O)NCCc2c(C)[nH]c3ccc(F)cc23)cc1	none
COc1cccc(-c2nn(C)c3sc(C(=O)N4CCC(N5CCCCC5)CC4)cc23)c1	none
Cc1[nH]c2ccccc2c(=O)c1CN1CCC(C)CC1	none
O=C(NCCCN1CCOCC1)c1cc(-c2ccco2)on1	none
Oc1cccc(-c2nc(-c3ccccc3)c(-c3ccccc3)[nH]2)c1	CBX7 AlphaScr 0.34
CCN(CC)CCCNC(=O)c1cc(-c2cccc(OC)c2)on1	none
Cc1ccc(OCCCCc2c(C)n[nH]c2C)c(C(C)(C)C)c1	CBX7 AlphaScr 0.42
COc1ccc(C2(C(=O)Nc3ccc(F)cc3)CCOCC2)cc1OC	none
COc1cccc(-c2nc(-c3ccsc3)c(-c3ccccc3)[nH]2)c1OC	none
C=CCN(CC=C)S(=O)(=O)c1ccc(C(=O)Nc2nnc(-c3ccc(Cl)s3)o2)cc1	CBX7 AlphaScr 0.37
Cc1ccc(-c2nc3ncccn3c2NC2CCCC2)cc1	none
O=C(Cn1ncc2ccsc2c1=O)NCCCN1CCN(C2CCCCC2)CC1	none
Cc1ccc(C)c(CN2C(=O)CSc3ccc(C(=O)NCCN4CCOCC4)cc32)c1	none
COc1cc(S(=O)(=O)NCCc2c(C)[nH]c3ccc(C)cc23)c(C)cc1C	CBX7 AlphaScr 0.35
Cc1c(C(=O)NCc2cccnc2)oc2ccc(S(=O)(=O)N3CCCC(C)C3)cc12 (stereo unspecified)	none
Cc1ccc(OCc2nc(C#N)c(N3CCC(C)CC3)o2)cc1	none
COC(=O)c1cccc(CNCCc2c(C)[nH]c3ccc(OC)cc23)c1	none
COCCNc1nc(-c2ccccc2F)nc2ccccc12	none
COc1ccc(Cl)cc1NC(=O)c1cc(-c2ccc(Cl)cc2)on1	none
COc1cccc(-c2nnc(NC(=O)c3ccc(S(=O)(=O)N4CCOCC4)cc3)o2)c1	none
O=C1c2ccccc2C(=O)N1CC(O)COCc1ccccc1 (stereo unspecified)	none
COc1ccc(N2Cc3cccc(C(=O)Nc4ccccc4C)c3C2=O)cc1	none
COc1ccc(OC)c(Nc2nc(-c3sc(NC(C)=O)nc3C)cs2)c1	none
Cc1ccc(Nc2c(-c3ccc(N4CCOCC4)cc3)nc3cc(C)ccn23)cc1	none
O=C(NCc1cccnc1)c1ccc(CSc2nc3ccncc3n2Cc2ccc(F)cc2)cc1	none
Cc1ccc(-c2csc(Nc3ccccc3Cl)n2)cc1	none
O=C(Nc1ccc(N2CCCC2=O)cc1)c1ncn[nH]1	CBX7 AlphaScr 0.0091
Cc1ccc(Nc2c(-c3ccccc3)nc3cc(C)ccn23)cc1	none
COC(=O)c1c[nH]n2c(NC3CCCCC3)c(-c3ccc(OCCC(C)C)c(OC)c3)nc12	CBX7 AlphaScr 0.37
Cc1ccc(-c2nc(C(=O)Nc3c(C)cccc3C)c(C)o2)cc1	none
COC(=O)c1c[nH]n2c(NC3CCCCCC3)c(-c3ccc(OC)cc3)nc12	CBX7 AlphaScr 0.34
